Here are results for 40 molecules from PubChem BioAssay (NCI).

Where “and” joins values, the source holds several entries; their conditions need not be identical. Identical values can stand only once. Compounds without any hit were thinned out: in the full panel of roughly 83,000, 20% have a hit.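 Method: cells in 96-well plates; compound added at one concentration; 48 h incubation; percent growth measured; values under 10 scored active.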 Values without a mark were called inactive. Calls of active or inactive are those of the source.

The assay relates to HL-60(TB) leukemia. In words: NCI-60 one-dose screen, 48 h (100 = growth as untreated, 0 = no growth, -100 = all killed). Particulars: 10 µM unless noted.
As to `O=C(N/N=C/c1cccc(O)c1)c1ccc(C(F)(F)F)nc1Nc1cccc(C(F)(F)F)c1`, the growth is -30.4% (active). Regarding `COc1ccc2c(c1)[n+](=O)c(/C=C/C(=O)c1cc(OC)c(OC)c(OC)c1)c(C)n2[O-]`, the growth is -49.1% (active). For `CCOc1cc2ncc(C#N)c(Nc3ccc(F)c(Cl)c3)c2cc1NC(=O)CC1CCSS1` (stereo not given) the value was -33.9% (active); for `Cc1ccc(/C=C2\CN(Cc3cn(CCNc4ccnc5cc(Cl)ccc45)nn3)C/C(=C\c3ccc(C)cc3)C2=O)cc1`, -28.8% (active).

Consider `CCc1cnn2c(NCc3ccc[n+]([O-])c3)cc(N3CCCC[C@H]3CCO)nc12`, for which the growth was -43.2% (active). The value for `O=Nc1ccc(NO)c2ccccc12` was 108% and 26.9%; that for `CNC(=S)Sc1ccc([N+](=O)[O-])cc1[N+](=O)[O-]` was -14.6% (active). The value for `O=C(N/N=C/c1ccc(F)cc1)c1[nH]c2ccc(I)cc2c1-c1ccccc1` was 51.2%. The value for `CC(=O)OCC1OC(OCC2OC(OC(C)=O)C(OC(C)=O)C(OC(C)=O)C2OC(C)=O)C(OC(C)=O)C(OC(C)=O)C1OC(C)=O` (stereo not given) was 115%; that for `O=C(OCc1ccc2c(Cl)cc(Cl)c(O)c2n1)N1CCN(C(=O)c2cc3cc(F)ccc3[nH]2)CC1` was -49.4% (active); that for `CCN(CC)S(=O)(=O)c1cccc(-c2ccc3c(NC(=O)C4CC4)n[nH]c3c2)c1` was 10.3% [6.25 µM].

In the case of `COc1ccc(S(=O)(=O)c2ccc(F)cc2)cc1`, the growth is 105%. Take `O=c1c(-c2nc3ccccc3[nH]2)cc2ccccc2n1Cc1cn(Cc2ccc(F)cc2)nn1`: the growth is 0.035% (active). With `NS(=O)(=O)c1ccc(CCNC(=O)/C=C/c2ccc(Cl)cc2)cc1`, the growth was 89.1%. For `NC(=O)c1ccc[n+]([C@@H]2O[C@H](COP(=O)([O-])OP(=O)(O)OC[C@H]3O[C@@H](n4cnc5c(N)ncnc54)[C@H](O)[C@@H]3O)[C@@H](O)[C@H]2O)c1` the value was 109%; for `COc1ccc(/C=c2\sc3n(c2=O)C2C(NN=3)N(C)C(=O)N2C)cc1` (stereo not given), -47.5% (active). The value for `COc1ncc(F)c(OC)n1` was 95.3%. The value for `CC(=O)[C@H]1CCC/C=C/[C@@H]2C[C@H](O)C[C@H]2[C@H](O)/C=C/C(=O)O1` was -54.4% (active). For `O=C1CSC(c2ccccc2Cl)N1c1nnc(Cn2nnc3ccccc32)o1` (stereo not given), the growth was 84.4%. For `Cc1ccc(N(CC2=NCCN2)c2cccc(O)c2)cc1` the value was 105%; for `COc1ccc(CCN2C(=O)CCC3=C2CCCC3=O)cc1OC`, 107%. The value for `COC(=O)c1c2c(c(C)[n+]([O-])c1C)C(=O)C=C(NCc1ccc(F)cc1)C2=O` was -29.4% (active); that for `O=C(Nc1cccc(-n2ccc3c(NC(=O)c4ccccc4)nccc32)c1)c1cccc(C(F)(F)F)c1` was 0.531% (active). The value for `COc1cc(-n2nc(C(=O)Nc3ccc(C(=O)O)cc3)nc2-c2ccccc2)cc(OC)c1OC` was 103%; that for `C#Cc1cccc(Nc2ncnc3cc(OC)c(OCCCCCCC(=O)NO)cc23)c1` was 2.38% (active). Consider `Nc1ccc(-c2nn3c(CCC(=O)c4nc5ncccc5[nH]4)nnc3s2)c(O)c1`, for which the growth was 107%. On to `COc1ccc(C2=CC(c3cc(OC)c(OC)c(OC)c3)NC(=O)N2)cc1OC` (stereo not given), for which the growth was 2.95% (active). As to `CCC1=C[C@@H]2CN(C1)Cc1c([nH]c3ccccc13)[C@@](C(=O)OC)(c1cc3c(cc1OC)N(C)[C@H]1[C@@](O)(C(=O)OC)[C@H](OC(C)=O)[C@]4(CC)[C@@H]5C[C@@H]5CN5CC[C@]31[C@@H]54)C2`, the growth was -57.3% (active). For `C[C@H](CCC(=O)O)[C@H]1CC[C@H]2[C@@H]3CC[C@@H]4/C(=C\c5ccco5)C(=O)/C(=C\c5ccco5)C[C@]4(C)[C@H]3CC[C@]12C` the value was 29.9%; for `CCOC(=O)c1cc2c(n1Cc1ccccc1)-c1oncc1CCC2`, 33.9%; for `COc1ccc(C(=S)c2cc(OC)c(OC)c(OC)c2)cc1OC(=O)CCl`, -33% (active). The value for `O=C(Nc1ccc2cc3ccc(NC(=O)NC4CCCCC4)cc3nc2c1)NC1CCCCC1` was 99.3%; that for `CC(C)=CCC[C@](C)(O)[C@H]1CC[C@]2(C)[C@@H]1CC[C@@H]1[C@@]3(C)Cc4nccnc4C(C)(C)[C@@H]3CC[C@]12C` was 67.8%. As to `N=C(N)c1ccc(-c2ccc(-c3ccc(Cl)cc3)s2)nc1`, the growth is -39.1% (active).

For the molecule `CC1(C)c2[nH]c3ccccc3c2C[C@]2(C)[C@H]3CC=C4[C@@H]5C[C@@](C)(C(N)=O)CC[C@]5(C)CC[C@@]4(C)[C@]3(C)CC[C@@H]12`, the growth was 55.8%. The value for `CNC(=O)c1cc(Oc2ccc(NC(=O)Nc3ccc(Cl)c(OC(C)C)c3)c(F)c2)ccn1` was 59.6%; that for `Cc1cc(C)cc(CCCCCCCCCCCCCCCCCC(=O)O)c1` was 71%.

On to `O=C(O)c1cn(-c2ccccc2)nc1-c1ccc(O)cc1`, for which the growth was 95.7%. For the molecule `N#Cc1cc(-c2nc3ccccc3s2)c(=O)n(NS(=O)(=O)c2ccc(Cl)cc2)c1N`, the growth was 103%.

On to `O=C(/C=C/CN1CCCCC1)Nc1cc2c(Nc3ccc(F)c(Cl)c3F)ncnc2cc1OCCOC(F)F`, for which the growth is 17.9%.
